High-throughput results as filed in PubChem.
Nox1 inh – human Nox1 inhibition; Q9Y5S8; HT29 cells, luminol chemiluminescence ROS; inhibition, % at 6.7 µM; 16,000 tested, 0.81% active
Target sequence (Q9Y5S8 whole entry, looked up): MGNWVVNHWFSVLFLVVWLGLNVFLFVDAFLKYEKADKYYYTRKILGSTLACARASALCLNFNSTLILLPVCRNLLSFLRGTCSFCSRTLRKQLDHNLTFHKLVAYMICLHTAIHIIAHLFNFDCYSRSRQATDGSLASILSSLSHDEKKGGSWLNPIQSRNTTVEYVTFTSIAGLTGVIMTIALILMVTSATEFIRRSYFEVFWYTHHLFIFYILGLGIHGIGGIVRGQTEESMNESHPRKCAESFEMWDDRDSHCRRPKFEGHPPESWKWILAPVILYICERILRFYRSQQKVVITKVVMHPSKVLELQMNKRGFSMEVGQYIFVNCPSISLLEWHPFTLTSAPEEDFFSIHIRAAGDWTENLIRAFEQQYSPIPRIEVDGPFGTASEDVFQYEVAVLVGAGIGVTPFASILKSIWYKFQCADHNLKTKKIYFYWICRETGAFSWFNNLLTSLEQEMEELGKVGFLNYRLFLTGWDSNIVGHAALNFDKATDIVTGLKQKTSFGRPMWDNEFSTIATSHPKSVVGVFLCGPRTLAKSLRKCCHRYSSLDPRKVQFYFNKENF
NOTCH agonist – NOTCH pathway agonism. activation, % at 2.5 µM. 15,000 tested, 0.4% active. NOTCH signaling luciferase reporter cells, luminescence; in the data active = activation above about 2.2%
PME-1 Maybr inh – inhibitors of human PME-1 in Maybridge library. recombinant PME-1, FP-Rh probe fluorescence polarization. inhibition, % at 9 µM. 16,000 tested, 0.5% active. AID 2291; in the data active = inhibition above about 30%
luminol inh ctr – luminol signal inhibition, Nox1 inhibitor counter-screen | 16,000 tested, 0.4% active | HRP/luminol/H2O2 chemiluminescence counterscreen | inhibition, % at 6.7 µM; note: reference of the scale not given here
An asterisk follows results filed as active. This is a sample that favours compounds with a hit; in the whole collection about 2.2% have one here. Cut-off read from the data, not from the text of the source, unless noted: active = inhibition above about 75%; inactive = the rest.

Screening C(=Nc1cccc2ccccc12)c1ccccc1 returned Nox1 inh -5, NOTCH agonist 0, PME-1 Maybr inh 3 and luminol inh ctr -4.
For Cc1ncc(CSc2nccc(=O)[nH]2)c(CO)c1O the results were Nox1 inh -24, NOTCH agonist -1, PME-1 Maybr inh 2 and luminol inh ctr -5.
Screening C=CCn1c(C(C)Oc2ccc(Cl)cc2)n[nH]c1=S (stereo not drawn) returned Nox1 inh 10, NOTCH agonist 1, PME-1 Maybr inh 0 and luminol inh ctr 94*.
O=c1c2c(-c3ccc([N+](=O)[O-])cc3)onc2n(-c2ccccc2)c(=O)n1-c1ccccc1 was read as Nox1 inh 94*, NOTCH agonist -1, PME-1 Maybr inh 1 and luminol inh ctr 2.
`Oc1ccccc1N=CC=Nc1ccccc1O` gave Nox1 inh 96*, NOTCH agonist 0, PME-1 Maybr inh 8 and luminol inh ctr 17.
`O=c1c2cc([N+](=O)[O-])ccc2oc2ncccc12` gave Nox1 inh 5, NOTCH agonist 3.0*, PME-1 Maybr inh 3 and luminol inh ctr -2.
Screening O=C(O)/C=C/C(=O)NNC(=O)c1ccccc1[N+](=O)[O-] returned Nox1 inh -72, PME-1 Maybr inh 3 and luminol inh ctr 8.
`O=C(NNC(=O)c1ccccc1[N+](=O)[O-])c1cc2c(s1)-c1ccccc1CC2` gave Nox1 inh 3, NOTCH agonist 2.4*, PME-1 Maybr inh 4 and luminol inh ctr 18.
Screening Nc1nnc(Sc2cc3c(cc2[N+](=O)[O-])C(=O)NC3=O)s1 returned Nox1 inh 76*, NOTCH agonist 1, PME-1 Maybr inh -3 and luminol inh ctr -1.
For CC12CCC(=O)C=C1CCC2=O (stereo not drawn) the results were Nox1 inh 13, NOTCH agonist -1, PME-1 Maybr inh 3 and luminol inh ctr -5.
For CC(C)(C)N1CC(CO)OC1=O (stereo not drawn) the results were Nox1 inh -3, NOTCH agonist 0, PME-1 Maybr inh 4 and luminol inh ctr -6.
`O=[N+]([O-])c1cc(Cl)ccc1Sc1ccccc1NS(=O)(=O)c1ccc(F)cc1` gave Nox1 inh 8, NOTCH agonist 0, PME-1 Maybr inh 63* and luminol inh ctr 5.
For Cc1c(Cc2c(Cl)cccc2Cl)c(=O)oc2cc(O)ccc12 the results were Nox1 inh -102, NOTCH agonist 0, PME-1 Maybr inh 33* and luminol inh ctr -36.
Screening CCOC(=O)COc1cccc(NC(=O)c2ccccc2Cl)c1 returned Nox1 inh -14, NOTCH agonist 0, PME-1 Maybr inh -4 and luminol inh ctr 3.
For Cc1ccc(S(=O)(=O)NC(=O)NCC2CCN(S(=O)(=O)c3ccccc3)CC2)cc1 the results were Nox1 inh -57, NOTCH agonist 0, PME-1 Maybr inh 3 and luminol inh ctr -1.
Screening Nc1nc(NCc2c(Cl)cccc2Oc2ccccc2)n[nH]1 returned Nox1 inh 84*, NOTCH agonist 0, PME-1 Maybr inh 6 and luminol inh ctr -6.
`CC1(C)CC(Nc2ccc(Nc3ccccc3)cc2)CC(C)(C)N1` gave Nox1 inh 103*, NOTCH agonist 0, PME-1 Maybr inh 5 and luminol inh ctr 4.
Screening N#Cc1ccc(N2CCN(S(=O)(=O)c3ccccc3)CC2)nc1 returned Nox1 inh -7, NOTCH agonist 3.4*, PME-1 Maybr inh 6 and luminol inh ctr -1.
COC(=O)C1=C(Nc2ccccc2NS(=O)(=O)c2ccc(OC)cc2)CSC1 was read as Nox1 inh 49, NOTCH agonist 0, PME-1 Maybr inh 9 and luminol inh ctr 29.
Cc1onc(-c2cccc([N+](=O)[O-])c2)c1C(=O)O/N=C(\C#N)c1ccccc1 was read as Nox1 inh -30, NOTCH agonist -1, PME-1 Maybr inh 5 and luminol inh ctr -2.
CC(C)(C)C(=O)Oc1ccc(-c2csnn2)cc1 was read as Nox1 inh 11, NOTCH agonist 0, PME-1 Maybr inh 4 and luminol inh ctr -66.
For NS(=O)(=O)c1ccc(NNC(=O)c2c(F)cccc2Cl)cc1 the results were Nox1 inh 81*, NOTCH agonist 0, PME-1 Maybr inh 11 and luminol inh ctr 3.
For Cc1nn(C(=O)c2ccccc2)c(C)c1Oc1ccc(Cl)cc1 the results were Nox1 inh -41, NOTCH agonist 3.9*, PME-1 Maybr inh 1 and luminol inh ctr -1.
CC(Oc1ccccc1-c1ccccc1)c1n[nH]c(=S)n1C (stereo not drawn) was read as Nox1 inh -49, PME-1 Maybr inh 1 and luminol inh ctr 94*.
For Cc1oc(-c2ccccc2)cc1C(=O)N1CCN(c2ncc(C(F)(F)F)cc2Cl)CC1 the results were Nox1 inh 23, NOTCH agonist 2.3*, PME-1 Maybr inh -2 and luminol inh ctr -6.
Screening Cc1ncc(CSc2nc3ccc(C(F)(F)F)cc3[nH]2)c(CO)c1O returned Nox1 inh 4, NOTCH agonist 0, PME-1 Maybr inh 6 and luminol inh ctr 88*.
Screening Nc1ccccc1Sc1ccc(-c2cnc3ccccc3n2)cc1[N+](=O)[O-] returned Nox1 inh 9, NOTCH agonist 0, PME-1 Maybr inh 4 and luminol inh ctr 98*.
Screening FC(F)(F)COc1ccc(OCC(F)(F)F)c(-c2csnn2)c1 returned Nox1 inh -18, NOTCH agonist 0, PME-1 Maybr inh 0 and luminol inh ctr -6.
Screening O=C(N/N=C/c1ccc(O)cc1)N/N=C/c1ccc(O)cc1 returned Nox1 inh 96*, NOTCH agonist 0, PME-1 Maybr inh 0 and luminol inh ctr -61.
For CCCc1cc(=O)oc2cc(OC(C)C(=O)NN)ccc12 (stereo not drawn) the results were Nox1 inh 5, NOTCH agonist 0, PME-1 Maybr inh -3 and luminol inh ctr 4.
For COc1ccc(/C(C#N)=C/c2cnc(-c3ccccc3)[nH]2)cc1 the results were Nox1 inh 0, NOTCH agonist 0, PME-1 Maybr inh 50* and luminol inh ctr -4.
For S=c1[nH]cc(-c2ccc(Br)cc2)[nH]1 the results were Nox1 inh 98*, NOTCH agonist 0, PME-1 Maybr inh 10 and luminol inh ctr -3.
For Cn1cnc(S(=O)(=O)Nc2ccc(N3CCCCC3)cc2)c1 the results were Nox1 inh 87*, NOTCH agonist -2, PME-1 Maybr inh -1 and luminol inh ctr 2.
Screening CCOC(=O)COc1cccc([N+](=O)[O-])c1 returned Nox1 inh -5, NOTCH agonist 3.0*, PME-1 Maybr inh 5 and luminol inh ctr -6.
Screening O=[N+]([O-])c1cccc(-c2ccc(/C=N/NC(=S)NCc3ccco3)o2)c1 returned Nox1 inh -20, NOTCH agonist -1, PME-1 Maybr inh 36* and luminol inh ctr 3.
Screening Cn1cc(Cl)c(/C=N/OC(=O)Nc2ccc(Cl)cc2)n1 returned Nox1 inh 35, NOTCH agonist 1, PME-1 Maybr inh 2 and luminol inh ctr -5.
`CCOC(=O)Cc1c(C)[nH]n(-c2ccccc2)c1=O` gave Nox1 inh 44, NOTCH agonist 0, PME-1 Maybr inh 0 and luminol inh ctr 2.
Screening O=C(CN1CCN(Cc2ccccc2)CC1)Nc1ccccc1Oc1ccccc1 returned Nox1 inh -68, NOTCH agonist -1, PME-1 Maybr inh 14 and luminol inh ctr 0.
O=C1/C(=C/c2ccc(Cl)cc2)CCc2ccccc21 was read as Nox1 inh -25, NOTCH agonist 0, PME-1 Maybr inh 6 and luminol inh ctr 0.
